Reference: PubChem BioAssay
Active and inactive are the calls of the source. The rule behind the calls is not given here.

What follows are compounds tested against Pantothenate synthetase (Mycobacterium tuberculosis (strain ATCC 25618 / H37Rv)) (UniProt P9WIL5) (assay: Coupled enzyme confirmation of inhibitors against recombinant Mtb PanC (AID 375;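 note: 0% = full reaction with vehicle and 100% = no enzyme background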)). Conditions: coupled enzyme assay; at 10 µM, stronger effect = higher value.
Sequence of Pantothenate synthetase (Mycobacterium tuberculosis (strain ATCC 25618 / H37Rv)) (P9WIL5 whole entry, looked up): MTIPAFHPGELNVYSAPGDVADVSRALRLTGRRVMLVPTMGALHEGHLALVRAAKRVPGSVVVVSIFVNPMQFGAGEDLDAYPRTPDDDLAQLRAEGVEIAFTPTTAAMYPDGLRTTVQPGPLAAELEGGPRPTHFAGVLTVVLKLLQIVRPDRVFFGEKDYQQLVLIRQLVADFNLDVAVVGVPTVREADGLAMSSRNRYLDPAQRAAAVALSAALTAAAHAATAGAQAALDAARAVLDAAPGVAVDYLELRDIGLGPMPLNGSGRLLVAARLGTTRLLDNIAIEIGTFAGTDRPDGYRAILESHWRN

| Structure (SMILES) | inhibition |
| --- | --- |
| CCOc1ccc(NC(=O)c2ccc3c(c2)N(Cc2ccc(F)cc2)C(=O)CS3=O)cc1 (configuration not stated) | 10% (inactive) |
| CCCCOc1cc(=O)[nH]c(=O)[nH]1 | 4% (inactive) |
| CC(=O)c1cccc(-n2nnnc2SCC(=O)N2CCCC2)c1 | 5% (inactive) |
| Cc1cc(C(=O)N2CCN(c3ncccn3)CC2)cs1 | 4% (inactive) |
| Cc1cccc(NC(=O)c2cc(NC(=O)c3ccco3)ccc2Cl)n1 | 0% (inactive) |
| COC(=O)c1cc(Br)c(=O)n(-c2nccs2)c1 | 0% (inactive) |
| CCOC(=O)C1CCCN(C(=O)c2cccs2)C1 (configuration not stated) | 8% (inactive) |
| COc1ccccc1CC(=O)NCC1CCCO1 (configuration not stated) | 0% (inactive) |
| COc1ccc(N2CCN(C(=O)CSc3nnc4n3C(C)(C)Cc3ccccc3-4)CC2)cc1 | 0% (inactive) |
| O=C1OC(N2CCN(c3ccccn3)CC2)c2ccccc21 (configuration not stated) | 0% (inactive) |
| O=C(OCCCN1C(=O)c2ccccc2C1=O)c1ccco1 | 2% (inactive) |
| O=C(NCc1cccnc1)c1ccc(=O)oc1 | 3% (inactive) |
| CCOCCn1c(CN2CCN(c3cccc(Cl)c3)CC2)nc2c1c(=O)n(C)c(=O)n2C | 4% (inactive) |
| Cc1n[nH]c(C)c1S(=O)(=O)N1CCCCCC1 | 0% (inactive) |
| COCCCNC(=O)CCc1nc(-c2ccccc2Cl)no1 | 0% (inactive) |
| COc1ccc(-n2nnnc2SCC(=O)c2ccc(O)c(O)c2)cc1 | 0% (inactive) |
| CCOc1ccc(C2C=C(c3ccc(F)cc3)Nc3ncnn32)cc1 (configuration not stated) | 9% (inactive) |
| Cc1nnc(SCC(=O)NCc2ccccc2)s1 | 0% (inactive) |
| CN(C)CCN1C(=O)C(O)=C(C(=O)c2cc3ccccc3o2)C1c1ccc(N(C)C)cc1 (configuration not stated) | 0% (inactive) |
| CCC1(CC)C(=O)C(C)(C)C(=O)OC1c1cccs1 (configuration not stated) | 0% (inactive) |
| O=C(Cn1cc2c(n1)CCCC2)NCCc1ccccc1 | 0% (inactive) |
| O=C1CC(C(=O)Nc2ccc(Br)cc2)C2(CCCC2)O1 (configuration not stated) | 1% (inactive) |
